# Laboratory results as given in the supplement of paper PMC10849652.
# The full data set covers some 7,900 targets. This sample favours those with a hit. About 0.6% of all pairs of compound and target were hits. Values without a mark were called inactive.
# Legend:
# Assay in all cases: log2 fold change, soluble protein after heating vs DMSO (PISA); higher = thermal stabilisation; K562 cells, 10 uM, 30 min; active = over 0.2 and 3.5 SD of the protein, either way, in both replicates (recomputed)
# erlotinib = compound: C#Cc1cccc(Nc2ncnc3cc(OCCOC)c(OCCOC)cc23)c1 [erlotinib]
# Summary of the method: (§1)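 For each measurement, 10 μM compound was applied for 30 min to K562 cells at 2×10^6 cells/mL. Aliquots were heated for 3 min across 48°C-58°C, pooled, and extracted in PBS with 0.5% NP-40 at 4°C; the supernatant after 21,000xg for 90 min was soluble protein. This was quantified by TMTpro 16plex LC-MS/MS with channel sums equalised, and thermal stability was reported relative to control samples from duplicates, on a log2 fold-change scale.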
# [1] = compound: C/C(=N\NC(=O)C1=CC(=CC=C1)S(=O)(=O)N2CCOCC2)/C3=C(C=CC(=C3)Cl)O
# Summary of the method: as §1
# [2] = compound: C1=CC(=C(C=C1Cl)C2=NC3=NC=CN=C3C(=N2)NC4=CC=NC=C4)F
# Summary of the method: as §1
# [3] = compound: C1=CC(=CC=C1C2=NC3=C(N2)C=C(C=C3)C(=O)N)OC4=CC=C(C=C4)Cl
# Summary of the method: as §1
# [4] = compound: C1=CC2=C(C=CC(=C2)/C=C\3/C(=O)NC(=NCC4=CC=CS4)S3)N=C1
# Summary of the method: as §1
# [5] = compound: C1=CC2=NC=CN=C2C=C1/C=C/3\C(=O)NC(=O)S3
# Summary of the method: as §1
# [6] = compound: C1=CC=C(C=C1)C2=NC(=C(N2)C3=CC=NC=C3)C4=CC(=C(C=C4)Cl)O
# Summary of the method: as §1
# [7] = compound: C1=CC=C2C(=C1)C3=NNC4=CC=CC(=C43)C2=O
# Summary of the method: as §1
# [8] = compound: C1CCN(C1)C(=O)NC2=CC=CC(=C2)NC3=NC=C(C(=N3)NCCC4=CN=CN4)Br
# Summary of the method: as §1
# [9] = compound: C1CN(CCC1(CC2=CC=C(C=C2)Cl)N)C3=NC=NC4=C3C=CN4
# Summary of the method: as §1
# IRAK-1-4 Inhibitor I = compound: C1COCCN1CCN2C3=CC=CC=C3N=C2NC(=O)C4=CC(=CC=C4)[N+](=O)[O-] [IRAK-1-4 Inhibitor I]
# Summary of the method: as §1
# ibrutinib = compound: C=CC(=O)N1CCC[C@@H](n2nc(-c3ccc(Oc4ccccc4)cc3)c3c(N)ncnc32)C1 [ibrutinib]
# Summary of the method: as §1
# [10] = compound: CC(=O)c1cnc2ccc(-c3cc(Cl)c(O)c(Cl)c3)nc2c1N[C@H]1CC[C@H](CN(C)C)CC1
# Summary of the method: as §1
# ralimetinib = compound: CC(C)(C)Cn1c(N)nc2ccc(-c3[nH]c(C(C)(C)C)nc3-c3ccc(F)cc3)nc21 [ralimetinib]
# Summary of the method: as §1
# [11] = compound: CC(C)(O)CC(=O)NCCn1ccc2ncnc(Nc3ccc(Oc4cccc(C(F)(F)F)c4)c(Cl)c3)c21
# Summary of the method: as §1
# [12] = compound: CC(C)C1=C2N=C(C=C(N2N=C1)NCC3=CC=CC=C3)NCCCCCCN
# Summary of the method: as §1
# [13] = compound: CC(C)C[C@@H](C=O)NC(=O)[C@H](CC(C)C)NC(=O)[C@H](CC(C)C)NC(=O)OCc1ccccc1
# Summary of the method: as §1
# pinometostat = compound: CC(C)N(C[C@H]1O[C@@H](n2cnc3c(N)ncnc32)[C@H](O)[C@@H]1O)[C@H]1C[C@@H](CCc2nc3cc(C(C)(C)C)ccc3[nH]2)C1 [pinometostat]
# Summary of the method: as §1
# [14] = compound: CC1=C(C(CC(=O)N1)C2=CC=C(C=C2)C(F)(F)F)C(=O)NC3=C(C=C4C(=C3)C=NN4)F
# Summary of the method: as §1
# [15] = compound: CC1=C(C2=C(C=C1)C(=O)C3=CC=CC=C3N2CCCN)C
# Summary of the method: as §1
# UniProt Q9ULX6, sequence (Q9ULX6 whole entry, looked up): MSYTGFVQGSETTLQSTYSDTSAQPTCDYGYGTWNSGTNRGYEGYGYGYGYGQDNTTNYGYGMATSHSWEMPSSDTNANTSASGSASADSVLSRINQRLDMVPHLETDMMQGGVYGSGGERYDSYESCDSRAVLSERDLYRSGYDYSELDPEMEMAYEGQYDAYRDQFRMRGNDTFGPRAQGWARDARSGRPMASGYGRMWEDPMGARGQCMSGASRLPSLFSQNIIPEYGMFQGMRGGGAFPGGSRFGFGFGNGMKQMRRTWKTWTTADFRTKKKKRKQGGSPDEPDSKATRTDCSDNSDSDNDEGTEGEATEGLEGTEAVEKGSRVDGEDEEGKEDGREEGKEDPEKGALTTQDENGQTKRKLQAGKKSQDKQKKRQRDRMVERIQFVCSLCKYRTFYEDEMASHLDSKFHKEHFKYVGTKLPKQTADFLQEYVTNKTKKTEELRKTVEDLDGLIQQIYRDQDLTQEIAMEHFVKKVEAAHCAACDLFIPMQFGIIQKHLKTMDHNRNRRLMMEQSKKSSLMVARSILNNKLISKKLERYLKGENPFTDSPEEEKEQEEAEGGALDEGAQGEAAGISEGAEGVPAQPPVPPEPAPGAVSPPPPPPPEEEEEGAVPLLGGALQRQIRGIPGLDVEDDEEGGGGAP
# UniProt P63010, sequence (P63010 whole entry, looked up): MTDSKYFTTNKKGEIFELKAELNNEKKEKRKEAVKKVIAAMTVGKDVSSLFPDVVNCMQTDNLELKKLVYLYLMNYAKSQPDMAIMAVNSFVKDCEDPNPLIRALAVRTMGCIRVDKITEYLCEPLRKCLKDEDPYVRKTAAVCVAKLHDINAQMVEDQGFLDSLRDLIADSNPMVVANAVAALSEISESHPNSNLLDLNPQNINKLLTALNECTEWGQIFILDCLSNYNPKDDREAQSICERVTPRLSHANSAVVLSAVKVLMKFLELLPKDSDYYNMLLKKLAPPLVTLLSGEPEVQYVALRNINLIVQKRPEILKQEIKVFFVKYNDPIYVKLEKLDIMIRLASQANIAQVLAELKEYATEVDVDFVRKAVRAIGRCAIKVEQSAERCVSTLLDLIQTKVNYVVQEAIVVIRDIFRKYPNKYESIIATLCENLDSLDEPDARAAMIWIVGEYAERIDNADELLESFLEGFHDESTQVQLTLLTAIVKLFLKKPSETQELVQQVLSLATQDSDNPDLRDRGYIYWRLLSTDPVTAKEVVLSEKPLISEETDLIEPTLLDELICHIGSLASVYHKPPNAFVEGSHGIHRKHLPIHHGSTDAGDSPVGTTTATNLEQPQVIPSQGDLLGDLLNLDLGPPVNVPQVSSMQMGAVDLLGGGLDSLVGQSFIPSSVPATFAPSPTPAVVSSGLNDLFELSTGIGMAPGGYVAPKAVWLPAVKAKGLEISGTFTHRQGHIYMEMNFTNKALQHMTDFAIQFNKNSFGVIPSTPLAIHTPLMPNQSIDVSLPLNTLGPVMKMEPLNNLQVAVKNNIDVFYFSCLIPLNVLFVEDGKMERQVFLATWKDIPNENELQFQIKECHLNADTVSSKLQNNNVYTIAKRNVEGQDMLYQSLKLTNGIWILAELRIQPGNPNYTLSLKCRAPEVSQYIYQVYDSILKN
# UniProt Q9H8Y5, sequence (Q9H8Y5 whole entry, looked up): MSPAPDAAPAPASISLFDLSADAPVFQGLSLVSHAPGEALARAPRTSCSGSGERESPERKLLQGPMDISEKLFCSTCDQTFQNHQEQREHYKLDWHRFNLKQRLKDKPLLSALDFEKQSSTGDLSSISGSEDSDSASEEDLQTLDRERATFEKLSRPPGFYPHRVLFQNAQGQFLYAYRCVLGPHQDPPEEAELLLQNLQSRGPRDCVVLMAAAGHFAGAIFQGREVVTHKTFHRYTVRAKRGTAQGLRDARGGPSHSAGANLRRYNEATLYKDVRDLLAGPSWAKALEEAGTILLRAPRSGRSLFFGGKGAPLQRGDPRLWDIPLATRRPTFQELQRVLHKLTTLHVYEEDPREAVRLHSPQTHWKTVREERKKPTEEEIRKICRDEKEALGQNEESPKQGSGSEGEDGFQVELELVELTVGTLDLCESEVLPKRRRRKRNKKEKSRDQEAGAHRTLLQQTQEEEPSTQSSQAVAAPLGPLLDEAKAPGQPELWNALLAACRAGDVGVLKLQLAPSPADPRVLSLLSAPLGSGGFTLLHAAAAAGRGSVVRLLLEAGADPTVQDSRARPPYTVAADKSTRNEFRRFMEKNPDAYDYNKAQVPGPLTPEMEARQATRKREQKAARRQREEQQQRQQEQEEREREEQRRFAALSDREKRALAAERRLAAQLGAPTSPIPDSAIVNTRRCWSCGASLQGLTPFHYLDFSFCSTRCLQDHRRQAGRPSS
# UniProt O15440, sequence (O15440 whole entry, looked up): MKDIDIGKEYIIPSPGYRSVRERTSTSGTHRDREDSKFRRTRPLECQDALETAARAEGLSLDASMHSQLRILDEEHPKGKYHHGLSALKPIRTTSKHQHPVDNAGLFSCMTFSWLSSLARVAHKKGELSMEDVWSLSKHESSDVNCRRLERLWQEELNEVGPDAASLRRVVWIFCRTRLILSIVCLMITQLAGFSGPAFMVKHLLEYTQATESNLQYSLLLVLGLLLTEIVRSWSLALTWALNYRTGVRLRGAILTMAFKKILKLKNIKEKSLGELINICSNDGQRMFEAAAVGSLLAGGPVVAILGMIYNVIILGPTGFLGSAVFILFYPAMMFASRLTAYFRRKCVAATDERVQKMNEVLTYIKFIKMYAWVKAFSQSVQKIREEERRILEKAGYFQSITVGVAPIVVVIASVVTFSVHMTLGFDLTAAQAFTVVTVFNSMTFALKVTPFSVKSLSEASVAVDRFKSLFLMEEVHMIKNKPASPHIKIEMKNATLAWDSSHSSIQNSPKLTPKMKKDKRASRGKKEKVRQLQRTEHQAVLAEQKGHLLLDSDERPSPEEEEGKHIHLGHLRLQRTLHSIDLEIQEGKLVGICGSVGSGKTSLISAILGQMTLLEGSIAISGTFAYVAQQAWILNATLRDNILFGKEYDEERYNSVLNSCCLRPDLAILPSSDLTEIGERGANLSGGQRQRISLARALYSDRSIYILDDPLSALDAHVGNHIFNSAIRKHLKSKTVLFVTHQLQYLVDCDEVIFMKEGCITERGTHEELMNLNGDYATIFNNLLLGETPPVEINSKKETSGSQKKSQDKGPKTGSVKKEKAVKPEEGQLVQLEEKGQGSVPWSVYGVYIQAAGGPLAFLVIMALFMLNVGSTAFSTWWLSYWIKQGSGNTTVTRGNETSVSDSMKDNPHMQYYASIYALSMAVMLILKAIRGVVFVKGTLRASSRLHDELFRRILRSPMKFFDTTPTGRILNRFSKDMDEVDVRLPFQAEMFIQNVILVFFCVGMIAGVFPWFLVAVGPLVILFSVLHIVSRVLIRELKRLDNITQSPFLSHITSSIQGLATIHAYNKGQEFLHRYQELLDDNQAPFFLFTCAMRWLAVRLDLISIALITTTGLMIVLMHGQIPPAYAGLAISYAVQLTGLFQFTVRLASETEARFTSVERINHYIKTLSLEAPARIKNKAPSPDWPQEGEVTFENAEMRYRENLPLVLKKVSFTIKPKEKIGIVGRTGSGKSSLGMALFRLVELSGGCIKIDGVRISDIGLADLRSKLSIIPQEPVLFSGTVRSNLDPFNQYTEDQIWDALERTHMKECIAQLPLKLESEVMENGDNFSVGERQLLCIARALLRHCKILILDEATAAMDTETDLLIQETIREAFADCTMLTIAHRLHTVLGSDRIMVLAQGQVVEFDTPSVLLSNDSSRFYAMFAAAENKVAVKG
# UniProt Q9HC16, sequence (Q9HC16 whole entry, looked up): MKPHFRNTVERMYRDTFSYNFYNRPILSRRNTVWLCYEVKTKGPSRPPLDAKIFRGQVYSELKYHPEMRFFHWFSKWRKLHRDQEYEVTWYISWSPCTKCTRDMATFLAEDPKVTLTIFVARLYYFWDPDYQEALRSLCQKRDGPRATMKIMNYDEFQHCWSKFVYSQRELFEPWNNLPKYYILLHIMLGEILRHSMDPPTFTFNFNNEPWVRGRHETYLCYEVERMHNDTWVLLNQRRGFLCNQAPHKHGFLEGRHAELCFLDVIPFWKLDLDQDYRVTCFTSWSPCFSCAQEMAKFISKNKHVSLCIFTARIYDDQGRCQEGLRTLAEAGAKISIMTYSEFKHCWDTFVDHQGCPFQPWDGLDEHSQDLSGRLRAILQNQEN
# UniProt P49748, sequence (P49748 whole entry, looked up): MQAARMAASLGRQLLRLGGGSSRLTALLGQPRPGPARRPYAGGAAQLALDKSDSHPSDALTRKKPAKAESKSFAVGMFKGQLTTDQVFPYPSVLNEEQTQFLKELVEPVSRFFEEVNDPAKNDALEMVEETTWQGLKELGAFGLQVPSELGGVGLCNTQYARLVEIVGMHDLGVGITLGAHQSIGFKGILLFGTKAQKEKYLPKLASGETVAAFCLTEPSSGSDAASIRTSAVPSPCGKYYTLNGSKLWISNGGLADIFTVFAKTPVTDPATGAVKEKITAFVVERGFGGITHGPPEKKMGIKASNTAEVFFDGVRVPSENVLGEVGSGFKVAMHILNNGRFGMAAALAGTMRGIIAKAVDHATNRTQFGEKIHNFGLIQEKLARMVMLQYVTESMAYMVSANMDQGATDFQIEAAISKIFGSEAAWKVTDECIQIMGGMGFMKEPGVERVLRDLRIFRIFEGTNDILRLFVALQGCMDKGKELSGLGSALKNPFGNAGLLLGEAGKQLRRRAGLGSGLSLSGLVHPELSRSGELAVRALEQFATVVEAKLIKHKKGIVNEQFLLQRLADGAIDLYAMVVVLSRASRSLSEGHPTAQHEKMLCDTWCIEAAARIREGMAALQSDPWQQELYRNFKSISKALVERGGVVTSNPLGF
Target,log2 fold change (erlotinib),log2 fold change [1],log2 fold change [2],log2 fold change [3],log2 fold change [4],log2 fold change [5],log2 fold change [6],log2 fold change [7],log2 fold change [8],log2 fold change [9],log2 fold change (IRAK-1-4 Inhibitor I),log2 fold change (ibrutinib),log2 fold change [10],log2 fold change (ralimetinib),log2 fold change [11],log2 fold change [12],log2 fold change [13],log2 fold change (pinometostat),log2 fold change [14],log2 fold change [15]
B4GALT1 (UniProt P15291),-0.095,0.07,-0.018,0.047,-0.033,0.07,-0.035,0.024,-0.078,0.017,0.034,-0.057,-0.019,0.094,0.094,-0.294 (active),0.017,-0.051,0.006,-0.03
ANKRD29 (UniProt Q8N6D5),0.243,-0.445 (active),0.083,-0.021,0.223,-0.015,-0.046,0.098,-0.025,0.096,-0.001,-0.18,0.026,-0.057,-0.15,0.007,-0.153,-0.012,0.009,0.024
ANKZF1 (UniProt Q9H8Y5),0.142,0.032,-0.141,0,0.015,-0.108,-0.035,-0.039,0.057,-0.022,-0.052,0.031,-0.19,0.189,0,-0.065,0.192,0.136,0.034,-0.069
ALG5 (UniProt Q9Y673),-0.008,0.014,0.071,0.008,0.023,0.003,0.009,0.048,-0.026,-0.007,0.026,-0.043,-0.281 (active),0.009,-0.009,-0.004,0,-0.002,-0.057,0.07
ATP7B (UniProt P35670),-0.005,0.073,-0.037,0.051,0.119,0.01,0.077,-0.009,-0.075,-0.052,-0.022,-0.033,0.077,0.043,0.003,0.011,0.015,0.056,-0.124,0.061
ABCA4 (UniProt P78363),0.191,-0.367,0.107,-0.151,0.062,-0.073,0.042,0.044,0.033,0.145,0.128,0.078,-0.014,0.215,-0.047,0.127,0.481,-0.06,-0.05,0.082
ACADVL isoform 3 (UniProt P49748),0.008,0.015,0.035,0.291 (active),0.023,0.055,0.027,0.155,0.025,0.043,0.038,-0.002,0.005,-0.015,-0.016,-0.013,-0.025,-0.067,-0.032,0.002
ACP2 (UniProt P11117),0.031,0.004,0.061,0.019,0.019,-0.01,0.022,-0.022,-0.003,0.045,0.047,0.033,-0.012,-0.012,-0.03,-0.205,-0.026,0.027,0.02,-0.006
AP2B1 isoform 2 (UniProt P63010),-0.021,0.017,-0.01,0.003,0.004,-0.009,-0.004,-0.158,-0.225 (active),-0.003,-0.002,0.025,-0.034,0,0.008,0.029,0.005,0.011,0.027,0.035
AKAP8 (UniProt O43823),-0.056,0.032,0.074,0.039,-0.028,-0.004,-0.039,-0.068,0.015,0.018,0.058,0.002,-0.205,-0.018,-0.097,0.019,0.054,0.003,0.056,-0.113
ABCC5 (UniProt O15440),-0.027,0.035,0.064,-0.004,0.059,-0.048,-0.014,-0.071,-0.037,0.129,-0.035,-0.082,0,0.001,-0.121,0.119,0.046,0.086,0.038,0.116
ARMC10 (UniProt Q8N2F6),-0.021,0.044,-0.092,-0.066,0.005,0.006,-0.034,0.016,0.003,-0.023,0.001,-0.018,-0.035,-0.003,-0.029,0.005,0.034,0.033,0.003,0
AKAP8L (UniProt Q9ULX6),0.001,0.085,0.074,0.026,-0.006,-0.058,-0.054,-0.027,-0.053,0.031,-0.076,-0.001,-0.128,0.091,-0.091,-0.299,0.106,-0.018,0.024,-0.34
ACSL1 (UniProt P33121),-0.015,0.067,0.017,0.03,0.005,0.018,0.057,0.016,-0.021,0.002,-0.004,0.017,-0.037,-0.018,0.01,-0.243 (active),-0.057,0.008,0.058,0.03
APOBEC3G (UniProt Q9HC16),-0.087,0.027,-0.124,0.047,-0.005,0.056,-0.056,0.109,0.181,-0.362,-0.064,0.103,-0.111,0.128,0.075,0.046,0.077,0.11,-0.09,-0.492 (active)
APLP2 (UniProt Q06481),0.003,0.009,-0.023,-0.034,0.023,0.004,0.044,-0.03,-0.047,-0.002,-0.073,-0.005,-0.004,0.086,0.133,0.167,0.062,0,-0.017,-0.225
